Data on five compounds can be found in PubChem BioAssay.

Structures are written as SMILES. For some assays here: Potency and affinity values are given separately. Active and inactive are the calls of the source.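 The calls were made as follows, unless noted: active = normalized viability below 100% at a tested concentration; inactive = the rest.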

A short description of test [1]: drug combination growth inhibition, ovarian cancer – cell-based, oncology-focused library, rucaparib conditional, profiling panel (AID 1508598). The following applies: patient-derived ovarian cancer cells, CellTiter-Glo viability, 144 h, stronger effect = lower value. On the technique in general: ATP-based viability assays read luminescence as a measure of living cells.
Test [2] can be described thus: galactose survival enhancers in mitochondrial complex I cybrids – cell-based, galactose medium, ATP luminescence, primary screen (AID 1645843;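 active = z-score of at least 1.8 in each of two replicates, scored against plate mean and spread of sample wells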;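 also: positive z means more ATP and so rescue of galactose-driven cybrid death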). As to conditions: complex I mutant cybrid cells, 72 h, stronger effect = higher value.
A short description of test [3]: blockers of polyQ-driven CASP3 activation – cell-based (AID 1583). As to conditions: polyglutamine-induced caspase-3 activation, cell assay; stronger effect = higher value;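 tested at 10 µM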.
Test [4] can be described thus: yeast 75Q aggregation reduction – 75Q-TubU reporter (AID 1593). The following applies: Yeast 75Q polyglutamine aggregation reporter.
Test [5] is described as follows: restoration of touch response, mutant HTT neurons – whole organism, C. elegans mechanosensory neurons, N-terminal huntingtin (AID 1599). As to conditions: C. elegans polyQ-huntingtin mechanosensory neurons, stronger effect = higher value.
Test [6] in a line: blockers of cytochrome c efflux from mitochondria – biochemical, purified mitochondria (AID 1603).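 Also: mouse liver mitochondria challenged with calcium chloride; signal normalized to the plate average as 100%.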 As to conditions: stronger effect = lower value.
Test [7] is described as follows: polyglutamine aggregate formation blockers (AID 1604). The following applies: polyglutamine-induced protein aggregation inhibition assay; stronger effect = higher value; tested at 2.5 µM.
Test [8] in a line: glutamate transport activators, MN-1 cells, MN-1 cell line (AID 1612).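 Also: tested at 1 µM final; 0% = mean of DMSO vehicle wells on each plate; positive means more glutamate uptake than control and negative means less.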 As to conditions: MN-1 motor neuron cells, stronger effect = higher value.
The nature of test [9]: GFP-Q80 aggregate reduction, neuronal-like cells, cell-based, NGF-treated PC12, GFPQ80 (AID 1614).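 Also: lower means fewer inclusions and 0 means no inclusions at all.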 The following applies: PC12 NGF-treated GFP-polyQ80 inclusion reduction.
A short description of test [10]: 75Q-TubH aggregate inhibition, S. cerevisiae, yeast (AID 1616). As to conditions: S. cerevisiae 75Q-TubH polyglutamine aggregation suppression; stronger effect = higher value.
Test [11] in a line: EMT-state selective cytotoxicity in co-culture – imaging, PC-3E GFP, TEM4-18 mCherry, primary screen (AID 1345086;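 active = compounds killing one labelled cell type while sparing the other, by normalised counts and ratio limits, not self-fluorescent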;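 as to all read-outs here: cells exposed to compound for 72 h before imaging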;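 as to red/green cell ratio (normalised): normalised mesenchymal count divided by normalised epithelial count so high means epithelial killing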). As to conditions: PC-3E GFP / TEM4-18 mCherry co-culture, imaging cell counts, at 1 µM; for red/green cell ratio (normalised): actives lie on both sides, counts scaled to control wells, 1 = unselective.
Test [12] is described as follows: P. berghei load reduction in hepatocytes – cell-based, HepG2, luciferase luminescence, HepG2 viability, primary screen (AID 624349; in the data active = parasite load remaining mostly below about 12%, no sharp cut-off; inactive = mostly above about 10%;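 also: 100% = mean of DMSO negative control wells on the same plate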). As to conditions: P. berghei liver stage in HepG2, luciferase luminescence, concentration not given here; parasite load remaining: stronger effect = lower value; viability: measured here: HepG2 viability without parasites.
Setting [13] is: measured here: epithelial PC-3E GFP cell survival.
Setting [14] is: measured here: mesenchymal TEM4-18 mCherry cell survival.

In the case of `NC(=O)Nc1sc(-c2ccc(F)cc2)cc1C(N)=O`, the viability is 131% (inactive) in test [1] (at 0.00488 µM, OCI-C5x cells, without rucaparib); 105% (inactive) in [1] (at 0.00488 µM, OCI-P5x cells, with rucaparib 20 µM, 100% = cells with rucaparib alone); 104% (inactive) in test [1] (at 0.00488 µM, OCI-P5x cells, without rucaparib); 115% (inactive) in test [1] (at 0.0195 µM, OCI-C5x cells, with rucaparib 10 µM, 100% = cells with rucaparib alone); 108% (inactive) in test [1] (at 0.0195 µM, OCI-C5x cells, without rucaparib); 102% (inactive) in test [1] (at 0.0195 µM, OCI-P5x cells, with rucaparib 20 µM, 100% = cells with rucaparib alone). Besides, the viability in test [1] (at 0.0195 µM, OCI-P5x cells, without rucaparib) is 101% (inactive); in test [1] (at 0.0781 µM, OCI-C5x cells, with rucaparib 10 µM, 100% = cells with rucaparib alone) it was 115% (inactive); in test [1] (at 0.0781 µM, OCI-C5x cells, without rucaparib), 109% (inactive); in test [1] (at 0.0781 µM, OCI-P5x cells, with rucaparib 20 µM, 100% = cells with rucaparib alone), 102% (inactive); in test [1] (at 0.0781 µM, OCI-P5x cells, without rucaparib), 98.9% (active); in test [1] (at 0.313 µM, OCI-C5x cells, with rucaparib 10 µM, 100% = cells with rucaparib alone), 124% (inactive). For the same compound, the viability in [1] (at 0.313 µM, OCI-C5x cells, without rucaparib) is 105% (inactive); in [1] (at 0.313 µM, OCI-P5x cells, with rucaparib 20 µM, 100% = cells with rucaparib alone), 95.8% (active); in [1] (at 0.313 µM, OCI-P5x cells, without rucaparib) it was 93% (active); in test [1] (at 1.25 µM, OCI-C5x cells, with rucaparib 10 µM, 100% = cells with rucaparib alone), 125% (inactive); in test [1] (at 1.25 µM, OCI-C5x cells, without rucaparib), 104% (inactive); in test [1] (at 1.25 µM, OCI-P5x cells, with rucaparib 20 µM, 100% = cells with rucaparib alone), 92.8% (active). Also, the viability in test [1] (at 1.25 µM, OCI-P5x cells, without rucaparib) is 87.7% (active); in test [1] (at 5 µM, OCI-C5x cells, with rucaparib 10 µM, 100% = cells with rucaparib alone), 95.3% (active); in [1] (at 5 µM, OCI-C5x cells, without rucaparib), 67.2% (active); in [1] (at 5 µM, OCI-P5x cells, with rucaparib 20 µM, 100% = cells with rucaparib alone), 39% (active); in [1] (at 5 µM, OCI-P5x cells, without rucaparib), 60.3% (active). Moreover, the z-score in [2] was 0.96 (inactive).
Consider `COc1ccc([C@@H]2CC(=O)c3c(O)cc(O[C@@H]4O[C@H](CO[C@H]5O[C@@H](C)[C@H](O)[C@@H](O)[C@H]5O)[C@@H](O)[C@H](O)[C@H]4O)cc3O2)cc1O`, for which the inhibition in [3] worked out at 12.3%. In test [4], this compound had a score of 1.13. In [5], this compound came in with a rescue above control of -5.33. Moreover, the cytochrome c release ratio in [6] was found to be 0.96. Moreover, the inhibition of aggregation in test [7] stood at 83.3%. In [8], this compound registered a glutamate uptake change of 7.48%. Besides, the inclusion score in [9] came to 2. This compound displayed an aggregation suppression score in test [10] of 1.41. Also, in test [11], the red/green cell ratio (normalised) is 0.82 (inactive). Also, the normalised cell number is 0.99 in test [11] (setting [13]) and 0.81 in test [11] (setting [14]).
Take `O=C(/C=C/c1ccc(O)c(O)c1)OC(Cc1ccc(O)c(O)c1)C(=O)O` (stereo not given): in test [12], the parasite load remaining was 107% (inactive) and the viability was found to be 70.8%. In [11], the red/green cell ratio (normalised) was 1.03 (inactive). Moreover, the normalised cell number in [11] (setting [13]) stood at 1.08. The compound also returned a normalised cell number in [11] (setting [14]) of 1.12.
Regarding `C[C@@H]1O[C@@H](OC[C@H]2OC(Oc3c(-c4ccc(OCCO)c(OCCO)c4)oc4cc(OCCO)cc(O)c4c3=O)[C@H](O)[C@@H](O)[C@@H]2O)[C@H](O)[C@H](O)[C@H]1O` (stereo not given in full), the parasite load remaining in [12] was 141% (inactive). Moreover, in test [12], the viability came to 89.1%. Further, the red/green cell ratio (normalised) in [11] was 0.94 (inactive). Also, the normalised cell number in [11] (setting [13]) was 1.03; in [11] (setting [14]), 0.96.
As for `C/C=C(/C)C(=O)O[C@@H]1[C@H](OC(C)=O)[C@@]2(CO)C(CC1(C)C)C1=CCC3[C@@]4(C)CC[C@H](O[C@@H]5O[C@H](C(=O)O)[C@@H](O[C@@H]6O[C@H](CO)[C@@H](O)[C@H](O)[C@H]6O)[C@H](O)[C@H]5O[C@@H]5O[C@H](CO)[C@@H](O)[C@H](O)[C@H]5O)[C@](C)(CO)C4CC[C@@]3(C)[C@]1(C)C[C@H]2O` (stereo not given in full), in test [12], the parasite load remaining was 66% (inactive) and the viability was 87.2%. Moreover, in test [11], the red/green cell ratio (normalised) was 0.77 (inactive). This compound also came in with a normalised cell number in test [11] (setting [13]) of 1.1. Moreover, the normalised cell number in test [11] (setting [14]) was 0.85.

One may read the viability as a read-out of living cells in per cent, often relative to untreated cells. As usually defined, the inhibition is the relative decrease from the control value, in per cent.
